Results from the supplement of paper PMC12669032.

System: Fusobacterium nucleatum subsp. animalis
Test: growth AUC relative to DMSO control (median of replicates) (fraction); higher = more growth (less inhibition), active = hit call of the paper
Conditions: 20 µM; 24 h;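 active = AUC reduced over 20% with Padj below 0.05 in at least 2 of 3 replicates; inactive = otherwise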
In short: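 Starting at OD600 0.05, gut bacterial monocultures in mGAM were grown anaerobically at 37 °C with 20 µM compound (1% DMSO) under pierced gas-permeable seals. OD600 was read every hour for 24 h, and the lowest OD of each curve was set to 0. Area under the growth curve was normalised to the plate median of solvent-only wells, or to row and column medians on the industrial chemical plate, and the median of three biological replicates grown on separate days is given.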

Growth AUC, inactive:
N#Cc1cc(Cl)c(O)c(Cl)c1 1.03
CCc1cccc(C)c1N(C(=O)C(=O)O)C(C)COC (centres undefined) 1.01
CCC([O-])=C1C(=O)CC(C(=O)[O-])CC1=O.[Ca+2] (centres undefined) 1.11
COC1CCC2(CC1)NC(=O)C(c1cc(C)ccc1C)C2O (centres undefined) 1.16
O.O=C(Nc1ccc(Cl)c(Cl)c1)Nc1cc(Cl)ccc1Oc1ccc(Cl)cc1S(=O)(=O)[O-].[Na+] 0.691
NC(=O)c1nn(-c2c(Cl)cc(C(F)(F)F)cc2Cl)c(N)c1S(=O)C(F)(F)F (centres undefined) 0.945
Cc1nn(C)c(F)c1C(=O)Nc1ccccc1C(C)CC(C)C (centres undefined) 0.977
CCOC(=O)c1nc(C(Cl)(Cl)Cl)n(-c2ccc(Cl)cc2Cl)n1 0.995
CCCCOCN(C(=O)CS(=O)(=O)[O-])c1c(CC)cccc1CC.[Na+] 0.947
CCc1cccc(CC)c1N(COC)C(=O)CS(=O)(=O)[O-].[Na+] 1.07
CCN(CC)C(=O)c1cccc(C)c1 1.04
COC(=O)c1c(Cl)ccc(Cl)c1OC 0.968
CCN(CC)c1nc(C)cc(=O)[nH]1 1.06
CC(C)CNC(=O)N1CCNC1=O 1.07
COC(=O)c1ccccc1S(=O)(=O)NC(=O)n1nc(OCC(C)O)n(C)c1=O (centres undefined) 1.02
CCCNCCOc1c(Cl)cc(Cl)cc1Cl 0.918
CCCCCCCC/C=C\CCCCCCCCCCCC(=O)O 1.02
S=C([S-])NCCNC(=S)[S-].S=C([S-])NCCNC(=S)[S-].[Mn+2].[Zn+2] 1.06
Cc1cc(C)cc(OCC(C)Nc2nc(N)nc(C(C)(C)F)n2)c1 (centres undefined) 0.813
CCOc1ccc(C2(C(=O)OC(C#N)c3cccc(Oc4ccccc4)c3)CC2(Cl)Cl)cc1 (centres undefined) 1.07
CCNc1nc(NCC)nc(OC)n1 1.01
O=c1cccc2n1CCn1c-2cccc1=O 0.971
CCOCOc1ccc(C(=O)Nc2cccc(Cl)c2Cl)cc1 0.901
Cn1cc(C(=O)Nc2ccccc2-c2cc(F)c(F)c(F)c2)c(C(F)F)n1 0.873
CCOCN(C(=O)C(=O)O)c1c(C)cccc1CC 1.03
NC(Cn1cncn1)C(=O)O (centres undefined) 0.94
N#Cc1ccc(CC(=NNC(=O)Nc2ccc(OC(F)(F)F)cc2)c2cccc(C(F)(F)F)c2)cc1 (mixture of isomers) 1.12
C=O 1
COC(=O)c1ccc(C(=O)OC)cc1 1.01
N#Cc1c(N)nc(NC2CC2)nc1N 0.994
C#CCN(C)c1c(C#N)cnn1-c1nn2c(c1Cl)CCCC2 0.972
NS(=O)(=O)[O-].[NH4+] 1.09
O=C(O)Cc1c[nH]c2ccccc12 1.02
CCc1nc2ncnn2c(N)c1CCCC(=O)O.Cl 1.13
Cc1cc(C)cc(O)c1 0.923
CCOC(=O)/C(Cl)=C/c1cc(N2C(=O)C3=C(CCCC3)C2=O)ccc1Cl 0.954
c1ccc2c(c1)Cc1ccccc1-2 1.03
CCSc1nc(NC(C)C)nc(NC(C)C)n1 0.91
c1ccc2cc3ccccc3cc2c1 1.01
